# Hits are enriched below; roughly 2.9% of the tested compounds scored in any of these assays.
# Hck-Nef inh: human Hck-Nef kinase inhibition | inhibition, % at 20 µM | Recombinant Hck-YEEI plus Nef, Z-Lyte FRET kinase assay | 220,000 tested, 0.68% active;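 active means Hck-Nef kinase inhibition above about 50%, limit read from the data; inactive means inhibition below that limit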;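 further: 0% = DMSO with Hck plus Nef and 100% = Hck alone without Nef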
# 14-3-3 Bad PPI: disrupts binding of bovine 14-3-3 zeta to phospho-Bad peptide; AID 781; inhibition, % at 21.7 µM; P63103; TR-FRET 14-3-3zeta/Dy647-pBad peptide displacement, 1 h; 220,000 tested, 0.71% active;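 active means inhibition above about 70%, limit read from the data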;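 further: 0% = full 14-3-3 plus peptide FRET controls and 100% = background without 14-3-3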
# Mcl1-Bid inh: Mcl-1/Bid interaction inhibition; Q07820; TR-FRET Mcl-1/Bid-Dy647 peptide binding, 1536-well; inhibition, % at 21.7 µM; 220,000 tested, 0.97% active; AID 1021;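 active means compounds that cut the binding signal by more than half at the single screening dose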;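 further: His-tagged Mcl-1 with europium anti-His antibody binding Bid BH3 peptide; 0% = Mcl-1 plus peptide wells and 100% = peptide-only wells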
# Target sequence (Q07820 whole entry, looked up): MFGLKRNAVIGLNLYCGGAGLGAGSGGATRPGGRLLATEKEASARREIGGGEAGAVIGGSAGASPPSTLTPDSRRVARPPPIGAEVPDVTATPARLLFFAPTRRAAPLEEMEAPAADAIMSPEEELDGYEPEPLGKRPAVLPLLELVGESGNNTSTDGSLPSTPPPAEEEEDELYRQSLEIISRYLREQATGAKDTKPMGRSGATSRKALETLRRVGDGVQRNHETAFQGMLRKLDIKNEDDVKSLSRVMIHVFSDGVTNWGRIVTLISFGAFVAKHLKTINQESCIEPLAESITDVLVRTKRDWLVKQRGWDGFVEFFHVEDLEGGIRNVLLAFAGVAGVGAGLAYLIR
# Bim-Mcl-1: disrupts Bim peptide binding to human Mcl-1 | Bead-based flow cytometry, Bim peptide-Mcl-1 binding | inhibition, % at 10 µM | 190,000 tested, 0.1% active; in the data active means inhibition above about 40%;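 further: 0% = no compound tracer wells and 100% = peptide blocker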
# Mcl1 Noxa PPI: Mcl-1/Noxa interaction inhibition; AID 1022; TR-FRET Mcl-1/Noxa peptide binding, 2 h; 220,000 tested, 1.5% active; inhibition, % at 21.7 µM;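 active means compounds that cut the protein-peptide binding signal by more than 50% relative to plate controls in a single-dose test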;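 further: His-tagged Mcl-1 with rhodamine Noxa BH3 peptide and terbium anti-His antibody; 0% = Mcl-1 plus Noxa peptide wells and 100% = peptide-only wells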
# Pf gametocyte: inhibitors of late stage P. falciparum gametocyte viability; AID 743093; P. falciparum stage V gametocytes, ATP luminescence, 24 h; inhibition, % at 10.9 µM; 150,000 tested, 0.065% active;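 active means inhibition above the mean plus 3 SD of compounds within the control limits, set per campaign, cut at about 38% in these data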;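 further: 0% = DMSO wells and 100% = medium only without gametocytes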
# * hit, by the source's call; · = no result given.
SMILES,Hck-Nef inh,14-3-3 Bad PPI,Mcl1-Bid inh,Bim-Mcl-1,Mcl1 Noxa PPI,Pf gametocyte
COc1ccc(O)c(C(=O)/C=C/c2cc3ccccc3o2)c1,0,0,67*,·,14,-1
COc1ccc2c(=O)c3c(=O)n(CCc4ccccc4)c(C(C)C)nc3oc2c1,1,16,77*,·,10,3
COc1ccc(-c2cc(=O)oc3cc(OCC(C)=O)ccc23)cc1,4,-25,-19,-1,-1,0
CCOC(=O)CC(C(=O)OCC)P(=O)(c1ccccc1)c1ccccc1 (centres undefined),-1,5,-6,-2,6,-12
O=c1[nH][nH]c2cc(=O)n(-c3ccc(Cl)cc3)nc12,5,92*,-100,2,-6,·
CCCN1CCc2c(sc(NC(=S)NC(=O)c3ccccc3)c2C#N)C1,0,90*,-13,-5,38,1
C=CCOC(=O)/C(=C\c1ccccc1)NC(=O)c1ccc(C)cc1,0,0,-17,1,117*,0
CCNc1nc(NCC)nc(C(=O)Nc2ccccc2)n1,0,-12,-48,-2,65*,·
CC(=O)c1ccc(N2CCN(C(=O)C3CCCN(S(=O)(=O)c4cnc[nH]4)C3)CC2)cc1 (centres undefined),0,0,-7,-2,8,-5
CC(C)Oc1nnnn1-c1ccccc1,0,-9,-27,2,-11,·
COC(=O)c1[nH]c2ccc(Br)cc2c1NC(=O)CN1CCCCC1CCO (centres undefined),0,91*,-49,-3,-2,-2
CCN1CCN(Cc2c(O)c(Cl)cc3c(C)cc(=O)oc23)CC1,149*,0,-30,0,0,0
Cc1ccccc1NCC(=O)N=Nc1c(O)[nH]c2ccc([N+](=O)[O-])cc12,29,-16,-30,·,53*,-2
CCOc1cc(/C=C(\C#N)C(=O)Nc2ccccc2[N+](=O)[O-])ccc1OCc1cccc2ccccc12,55*,-2,-8,0,2,·
COc1cccc(C(=O)N2CCN(C3CCN(Cc4ccccc4)CC3)CC2)c1,20,57,15,3,33,·
Cc1ccc(S(=O)(=O)c2c(N)n(CCCN(C)C)c3nc4ccccc4nc23)cc1,94*,0,-3,·,7,-5
O=C(Cc1cccs1)N1CCN(S(=O)(=O)c2ccccc2)CC1,3,-7,97*,-2,14,·
O=C(O)c1ccccc1Nc1ccnc(Cl)n1,22,-4,-40,·,12,5
CC1(C)Cc2c(sc3[nH]c(=S)n(Cc4ccco4)c(=O)c23)CO1,2,5,-9,-5,30,·
O=c1oc(/C=C/c2ccco2)nc2sc3c(c12)CCC3,-1,-4,-48,0,-6,-7
O=C(N/N=C/c1cccc([N+](=O)[O-])c1)c1cc(-c2ccc3c4c(cccc24)CC3)n[nH]1,10,43,60*,-5,24,-9
O=C(O)COn1c(-c2ccccc2)nc2ccc([N+](=O)[O-])cc21,3,53,15,1,55*,-15
COc1ccc(C(=O)N2CCN(C3CCN(Cc4ccccc4)CC3)CC2)cc1OC,-21,58,58*,1,23,·
CCOC(=O)c1cn(CC)c2ccc(S(=O)(=O)N3CC(C)CC(C)C3)cc2c1=O (centres undefined),2,22,54*,0,8,·
O=C1CCCC2(O)C1C(c1cccc(Br)c1)NC(=O)N2Cc1ccccc1 (centres undefined),-1,7,-35,41*,-2,14
Cc1ccc(-c2noc(-c3ccccc3C(=O)N3CCCC3)n2)cc1,-1,-4,-14,1,6,21
CCCCN(Cc1cc2ccccc2[nH]c1=O)S(C)(=O)=O,-7,-2,98*,-1,14,16
CCOC(=O)c1ccc(NC(=O)CCc2c(C)nc3ncnn3c2C)cc1,1,5,-6,-4,0,-7
S=c1[nH]c(-c2ccccc2)cn1/N=C/c1ccccc1Br,15,-2,-34,-6,28,·
Cc1snc(SCC(=O)N/N=C(\N)COc2cccc(C(F)(F)F)c2)c1C#N,1,·,-64,-2,10,-8

# Screening data deposited in PubChem by several laboratories.
